From the supplement of paper PMC11417369 come the findings set out here.

± gives the standard deviation of the averaged measurements. In all, about 25,000 sequences were measured (“ln(normalized median fluorescence intensity)”: median about 7.9, highest 2% from about 11 on). Many of the other results were omitted from the sample, so the highest values are more common in it than they were.

For this assay, the system named is PfAP2-I AP2 domain 3 (GST-tagged). Kind of assay: gcPBM binding intensity (ln(normalized median fluorescence intensity)); higher = stronger DNA binding. A digest of the protocol:
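Binding intensity values are the highest Masliner-normalised natural-log median intensity among replicate spots of either probe orientation. The binding step lasted 1 h in 1× PBS with 1% milk, 0.2 mg/ml BSA, 0.5% salmon testes DNA and 0.03% Triton X-100, using GST-tagged P. falciparum DNA-binding domains expressed in E. coli on an Agilent 4 × 180k array of primer-extended double-stranded 36-bp intergenic genomic probes plus negative controls. Alexa488 anti-GST antibody and a 488 nm scan detected bound protein.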
As to “AACCTTACACAAGGGGTGCAATATTATTTCGATAAA [GTGCAC_site9600]”, the “gcPBM binding intensity (ln)” value was determined as 11.5 ± 0.66.
The result for “ATATTTATTTATATGTGTACTTATGTTTATATAAAA [XGTACX_site4250]” reads 8.02 ± 0.21; that for “TTTTTCTTTTTTTGTTGTACATTTTGTAATATTTAC [XGTACX_site4102]”, 7.9 ± 0.59.
As for “TTTTTTTTTAAGCAAAGGAAATCAAAATAAAAATAT [CACACA_negctrl_site719]”, the “gcPBM binding intensity (ln)” value came out at 7.92 ± 0.56.
The result for “GCTTATATTAATAAGGTGCTTTTTATTTCGTGTGTA [GTGCAC_site9649]” reads 9.06 ± 0.15; that for “ATATATATATATATATGTACATACATACAATCATAT [XGTACX_site6410]”, 9.38 ± 0.54; that for “AGTAGCAAATATTAAGTGCATATTATATAATGTGTA [GTGCAC_site9546]”, 9.04 ± 0.16.
The result for “ATTTATTAATCATATACACACATATATTTGTATTTA [CACACA_site1336]” reads 7.67 ± 0.49.
The result for “TAAATATATTAAGCTTGTACATGAAAAAAAAAAAAA [XGTACX_site3264]” reads 8.1 ± 0.59.
For “ATTTTTTCTAATGGGTGTACTGAAACGTATTTTATT [XGTACX_site6573]”, the “gcPBM binding intensity (ln)” value worked out at 8.16 ± 0.58.
The value for “ACATTAAGACACATTGCACACGTGCACCCATAGAAA [CACACA_site8029]” was 10.965 ± 0.007; that for “TCTAATTTAAAATACACACACATATCTATAATATAT [CACACA_site7029]” was 7.63 ± 0.28.
The value for “AGTTTGTTTTTTTTTTTTTTTTCCTGTCACAAACAA [CACACA_negctrl_site1093]” was 8.22 ± 0.62; that for “ATATTTATAAATTGCACACAAATAATAACATTATAT [CACACA_site5322]” was 8.68 ± 0.13; that for “CATTTTGTTTTAAAGTGTACATTATGTAATATAAAA [XGTACX_site647]” was 7.84 ± 0.43.
The result for “ACCCATTGCTCACGTGCACACATAGAAAAATAATTC [CACACA_site4389]” reads 10.7 ± 0.16; that for “TTTAGATATATGGTAGTGCATAATAAAAATATAGCC [GTGCAC_site9449]”, 11.1 ± 0.67; that for “ATATTGTTATATGTTTGTACATATTTTTTATATTTT [XGTACX_site6834]”, 7.7 ± 0.64.
Regarding “AATATTGTATATAATAAACACACAATATTAAAAATA [CACACA_site8262]”, the “gcPBM binding intensity (ln)” value worked out at 7.57 ± 0.39.
The value for ATTATTAATAATTGTGTGCACAAATATTTATATGCT was 10.815 ± 0.007.
The value for “AGACCTTTAATTTGTGTGCACATAATTAGTGTACAT [GTGCAC_site9434]” was 9.96 ± 0.16; that for “AAATATAATATATGCACACATACATACATATATATA [CACACA_site104]” was 9.41 ± 0.3; that for “CCTTTCCTTTTATAAGTGCATATAACAAATGTATAC [GTGCAC_site9872]” was 10 ± 0.11.
As to “AAGGCATGACTATCTGCACACATAAAAATAAGAAAT [CACACA_site8180]”, the “gcPBM binding intensity (ln)” value was 8.62 ± 0.39.
As for “TACCTTTTTTATGTTGCACACTGGGATGTTTTCTAA [CACACA_site1653]”, the “gcPBM binding intensity (ln)” value stood at 9.51 ± 0.15.
The value for AAAAATACAATTTTCTTGCACTTTGTTGCATTGTAA was 9.79 ± 0.32; that for CAACCTTTTTTGTTGGTGCATAATTTTTTTTTCTTT was 10.9 ± 0.52; that for “TTATTTTATTTTTTTGTGCACATATATATTTATAAA [GTGCAC_site9615]” was 10.86 ± 0.028.
The result for TATTTATAAATATGTGTGCACAATTTATTTTATAAT reads 11 ± 0.26; that for “TTAATTTATTTATGCACACATATATAATTACCCATA [CACACA_site682]”, 10.2 ± 0.67.
As to “ACTTAATTTTTTTATTGTACATGTAAATGAGGGAAA [XGTACX_site6305]”, the “gcPBM binding intensity (ln)” value was found to be 8.25 ± 0.26.
The result for “TATAATAATAATTATACATGCATGAATATTTATATG [TGCATGCA_site811]” reads 7.67 ± 0.21; that for “ATATTATTATAAACTTCACACATTTTATGGGTTTTT [CACACA_site4631]”, 7.49 ± 0.61.
As to “TATAAATAGATATATACACACTTGTGCAGAATATTA [CACACA_site7112]”, the “gcPBM binding intensity (ln)” value was found to be 9.37 ± 0.099.
The result for “TTTTTTTTTTTTTTTGCACACTATATTTAATATAAG [CACACA_site2444]” reads 9.42 ± 0.21.
The result for “TTTTATTGTTGTTATACACACCATATAAAATATTTC [CACACA_site4983]” reads 7.92 ± 0.6; that for “GTTAAAATTTGTCAATGTACAGAAATAATAAAAAAA [XGTACX_site1879]”, 7.97 ± 0.62; that for “TATATGTTTTATAGTACACACATAAATGGACATACT [CACACA_site2191]”, 7.83 ± 0.33.
The value for “AGATAAAATATATATGCACACACATATATATTTCAT [CACACA_site9183]” was 9.255 ± 0.007; that for “AGAATAATAAAATGGGTGCAATAGTTTTTTTTTTTT [GTGCAC_site9823]” was 11.2 ± 0.44; that for “AAAAAATATAATAATTGTACACATGCACACACAAAT [XGTACX_site1563]” was 8.25 ± 0.48.
For “CTATATTTCGTTGGACGTACAAATGTGATAATTAGG [XGTACX_site3232]”, the “gcPBM binding intensity (ln)” value was 8.06 ± 0.46.
For “GTATATATTAAAAAAAAAAAAAAAAAATTAAAATTA [CACACA_negctrl_site572]”, the “gcPBM binding intensity (ln)” value was found to be 7.14 ± 0.33.
On to “AAAAATAAAGGGTGTGCACACAAAAATATATATATA [CACACA_site1727]”, for which the “gcPBM binding intensity (ln)” value was 9.8 ± 0.14.
“TATATTTCAGGGGGGAGTACAAATTTTTTTATATAA [XGTACX_site1600]”: the “gcPBM binding intensity (ln)” value was 11 ± 0.52.
The result for “TTTCTTTTTTTTTAATGTACTTTTTTTATAAAAGGT [XGTACX_site5688]” reads 7.99 ± 0.23.
